Laboratory results taken from PubChem BioAssay (NCI).
The panel holds about 83,000 compounds, 20% with a hit somewhere; the sample as a whole holds those more often.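 Each cell line was grown in a 96-well plate and treated with one concentration of compound for 48 hours. Values below 10 were considered active.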 Unmarked numbers belong to inactive results. Active and inactive are the calls of the source.

Assays:
Assay in all cases: NCI-60 one-dose screen, 48 h (100 = growth as untreated, 0 = no growth, -100 = all killed)
Conditions in all cases: 10 µM
HCT-15 colon = test system: HCT-15 colon
HT29 colon = test system: HT29 colon
SNB-75 CNS = test system: SNB-75 CNS
SNB-19 CNS = test system: SNB-19 CNS
U251 CNS = test system: U251 CNS
PC-3 prostate = test system: PC-3 prostate
SK-MEL-5 melanoma = test system: SK-MEL-5 melanoma
UACC-62 melanoma = test system: UACC-62 melanoma
LOX IMVI melanoma = test system: LOX IMVI melanoma
SK-MEL-28 melanoma = test system: SK-MEL-28 melanoma
SK-MEL-2 melanoma = test system: SK-MEL-2 melanoma
EKVX NSCLC = test system: EKVX NSCLC
SN12C renal = test system: SN12C renal
UO-31 renal = test system: UO-31 renal
TK-10 renal = test system: TK-10 renal
ACHN renal = test system: ACHN renal
CAKI-1 renal = test system: CAKI-1 renal
A498 renal = test system: A498 renal
CCRF-CEM leukemia = test system: CCRF-CEM leukemia
MOLT-4 leukemia = test system: MOLT-4 leukemia

Structure (SMILES) | growth (HCT-15 colon) | growth (HT29 colon) | growth (SNB-75 CNS) | growth (SNB-19 CNS) | growth (U251 CNS) | growth (PC-3 prostate) | growth (SK-MEL-5 melanoma) | growth (UACC-62 melanoma) | growth (LOX IMVI melanoma) | growth (SK-MEL-28 melanoma) | growth (SK-MEL-2 melanoma) | growth (EKVX NSCLC) | growth (SN12C renal) | growth (UO-31 renal) | growth (TK-10 renal) | growth (ACHN renal) | growth (CAKI-1 renal) | growth (A498 renal) | growth (CCRF-CEM leukemia) | growth (MOLT-4 leukemia)
CCOc1ccc2ncc(C#Cc3cncc(C(=O)Nc4ccc(CN5CCN(C)CC5)c(C(F)(F)F)c4)c3)n2n1 | -86.1% (active) | -51% (active) | -88.8% (active) | -63.3% (active) | -41.5% (active) | -34.9% (active) | -83.4% (active) | -71.3% (active) | -80% (active) | -83.1% (active) | -75.7% (active) | -65.8% (active) | -82.9% (active) | -65.8% (active) | -66.5% (active) | -87% (active) | 30.4% | 15.9% | 7.96% (active) | -8.54% (active)
CC(=O)Oc1ccccc1C(=O)Oc1ccc(C(=O)/C=C/c2ccncc2)cc1 | -4.84% (active) | 22% | 102% | 47.2% | 14.7% | 54.7% | 71.2% | 50.6% | -44.2% (active) | 68.8% | 108% | 80.6% | 18.6% | 38.7% | 91.6% | 56% | 59.7% | 84% | 43.6% | 40.1%
CCCCOc1ccc(Nc2nc3ccccc3nc2Nc2ccc(OCCCC)cc2)cc1 | 64.4% | 73.7% | 89.5% | 84.1% | 67.3% | 59.7% | 96.3% | 90.6% | 102% | 109% | 99.5% | 82.2% | 95.9% | 85.3% | 91.9% | 97.7% | 91.8% | 105% | 69.1% | 68.3%
Cc1ccc(CSc2nc(-c3ccc(F)cc3)c(C#N)c(=O)[nH]2)cc1 | 84.2% | 89.3% | 115% | 109% | 96.6% | 95.5% | 94.5% | 93.8% | 95.6% | 111% | 103% | 99.6% | 102% | 96.2% | 93.5% | 100% | 92.5% | 99.3% | 94.7% | 88.4%
CN(C)CCNC(=O)OCCCCOc1cc(O)c2c(=O)cc(-c3ccccc3)oc2c1 | -51.8% (active) | -54.4% (active) | 103% | -32.7% (active) | -64.1% (active) | 10.3% | -100% (active) | -88.4% (active) | -100% (active) | -91.5% (active) | -59.7% (active) | 11.7% | -9.43% (active) | -91.2% (active) | 0.634% (active) | -97.5% (active) | -39.1% (active) | -76.4% (active) | -5.67% (active) | -42.1% (active)
CC(=O)Nc1ccc(-c2cn(-c3cccc(C(=O)Nc4cc(C(F)(F)F)cc(C(F)(F)F)c4)c3)nn2)cn1 | -40.5% (active) | -37.4% (active) | -6.74% (active) | -42.4% (active) | -66.2% (active) | -59.5% (active) | -38.9% (active) | -46.2% (active) | -100% (active) | -46.4% (active) | -38.6% (active) | -25.7% (active) | -50.1% (active) | 1.1% (active) | -10.4% (active) | -26.2% (active) | -44.3% (active) | -30.2% (active) | -25.4% (active) | -37.1% (active)
O=c1c2ccccc2nc(COc2ccccc2)n1/N=C/c1ccc(N2CCCC2)cc1 | 82.8% | 79.9% | 108% | 89.5% | 105% | 80.3% | 62.4% | 61.6% | 86.6% | 100% | 104% | 88% | 88.7% | 69.8% | 99.5% | 92.3% | 91.5% | 109% | 78.2% | 78.1%
O=c1[nH]c2ccccc2cc1CSc1ccc(Nc2nccc(-c3ccc(Cl)cc3)n2)cc1 | 8.92% (active) | 0.0418% (active) | -41.8% (active) | -40.3% (active) | -72.3% (active) | 8.58% (active) | 48.2% | 23.7% | -79.6% (active) | 43.2% | 4.31% (active) | -49.6% (active) | -47.7% (active) | -70.4% (active) | -64.2% (active) | -89.9% (active) | -83.5% (active) | -65.3% (active) | 57.1% | 59.8%
O=c1c2ccccc2nc(COc2ccccc2)n1/N=C/c1ccc(F)cc1 | 76.5% | 61.4% | 105% | 87.7% | 101% | 76.2% | 68.5% | 62.9% | 94.9% | 96% | 94.5% | 92.1% | 86.5% | 84.4% | 105% | 91.1% | 94.3% | 106% | 86.2% | 72.9%
COc1cc2c3c(n(CCCNCCO)c(=O)c2cc1OC)-c1nc2c(cc1C3=O)OCO2 | 48.5% | 5.98% (active) | 18.8% | 13.7% | 12.4% | 27.1% | 30.4% | 1.57% (active) | -90.8% (active) | 72.2% | 116% | 79% | 8.45% (active) | 24.4% | 85.5% | 2.56% (active) | 7.66% (active) | 69.3% | 8.64% (active) | -14.4% (active)
Cc1ccc(CNC(=O)Cc2ccc3c(c2)CN(C2CCC(=O)NC2=O)C3=O)cc1 (stereo not given) | -20.1% (active) | 24.6% | -16.8% (active) | 4% (active) | 55.5% | 10.4% | -70.5% (active) | 40.6% | 71.4% | 22% | 0.232% (active) | 54.5% | 4.57% (active) | -21.3% (active) | 33.2% | 30.5% | 52.6% | -9.84% (active) | 8.32% (active) | -24.9% (active)
CCCn1c(=O)c2[nH]c(-c3ccc(OCc4nc5ccc(C(F)(F)F)cc5[nH]4)cc3)nc2n(CCC)c1=O | 23.1% | 62% | 84.6% | 71.5% | 37.6% | 33.2% | 37.1% | 6.48% (active) | 35.5% | 58.4% | 66.8% | 53.2% | 53.5% | 52.1% | 96.2% | 64.7% | 43.6% | 51.1% | 35.3% | 11.5%
N#Cc1c(-c2ccc(F)cc2)nc(SCc2ccc([N+](=O)[O-])cc2)nc1N1CCOCC1 | 72.8% | 86.6% | 7.62% (active) | 46% | 55.3% | 59.1% | 61.9% | 62.7% | 84.7% | 82.1% | 87.4% | 39.3% | 74.6% | 50.9% | 84.2% | 51% | 35.9% | 64.4% | 77.2% | 73.7%
C=CCn1c(SCC(=O)Nc2ccc(C(=O)/C=C/c3ccccc3)cc2)nnc1-c1c[nH]c2ccccc12 | -57.2% (active) | -31.5% (active) | 82.3% | 54.1% | -52.5% (active) | 39.4% | 27.7% | 47% | -100% (active) | 68.5% | 58.3% | 40.9% | 68.3% | 31.2% | 89.2% | 52.2% | 57.3% | 109% | 55.4% | 33.2%
CC(=O)c1cc(C(=O)N2c3ccccc3Sc3ccccc32)n2ccc(C)cc12 | 10.5% | 32.7% | 83.1% | 49.8% | 36.1% | 28.3% | -36.3% (active) | 23.8% | -40% (active) | 48.7% | 72.5% | 53.1% | 42.3% | 35.1% | 78.9% | 29.1% | 35.3% | 85.4% | 24.8% | 22.6%
